Experimental data from PubChem BioAssay (Tox21).
Inconclusive results are not listed. The source made the active and inactive calls. Unless noted, the call rests on the fitted dose curve.

What was measured:
[1] = Nuclear factor erythroid 2-related factor 2/antioxidant responsive element (Nrf2/ARE) small molecule agonists: qHTS cell viability counter screen in human keratinocytes (AID 1919968; active means well fitted curve in the direction sought with a large enough effect in the repeat runs; an effect the other way counts as inactive or inconclusive; further: nearly all actives have a fitted effect of over 55% in size; further: potency means the concentration at half of the fitted maximal effect)
Method in brief: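 In human HaCaT keratinocytes stably expressing an ARE-driven luciferase, compound exposure lasted 23 h at 37 C under 5% CO2. Viable cells are quantified with a protease-based fluorogenic reagent (CellTiter-Fluor) read 1 h after addition.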

[2] = Nuclear factor erythroid 2-related factor 2/antioxidant responsive element (Nrf2/ARE) small molecule agonists: luciferase reporter gene qHTS assay in human keratinocytes (AID 1919969); further: nearly all actives have a fitted effect of over 35% in size; further: potency means the concentration at half of the fitted maximal effect
[3] = biological target: Gonadotropin-releasing hormone receptor (Homo sapiens) (UniProt P30968); experiment: Human gonadotropin-releasing hormone receptor (GnRHR) small molecule agonists, calcium flux assay in GnRHR-HEK293 cells (AID 1920063); further: nearly all actives have a fitted effect of over 35% in size
Sequence of Gonadotropin-releasing hormone receptor (Homo sapiens) (P30968 whole entry, looked up): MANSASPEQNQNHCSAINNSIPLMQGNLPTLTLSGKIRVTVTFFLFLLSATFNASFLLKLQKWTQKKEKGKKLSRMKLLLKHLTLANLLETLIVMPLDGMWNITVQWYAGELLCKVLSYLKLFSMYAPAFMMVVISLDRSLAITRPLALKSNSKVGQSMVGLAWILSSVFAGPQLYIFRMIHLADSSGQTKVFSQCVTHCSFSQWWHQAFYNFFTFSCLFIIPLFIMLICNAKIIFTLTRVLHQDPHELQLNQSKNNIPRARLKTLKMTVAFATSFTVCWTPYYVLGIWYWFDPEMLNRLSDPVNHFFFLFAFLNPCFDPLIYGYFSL
Method in brief: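 Intracellular calcium rise is the read-out: engineered human GnRHR HEK293 cells, dye-loaded, are exposed to DMSO-dissolved compounds and fluorescence at Ex/Em 480/540 is tracked for 3 min.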

[4] = biological target: KiSS-1 receptor (Homo sapiens) (UniProt Q969F8); experiment: Human kisspeptin (KISS1R) small molecule agonists, calcium flux assay in KISS1R-HEK293 cells (AID 1920064; active means well fitted curve in the direction sought with a large enough effect in the repeat runs; an effect the other way counts as inactive or inconclusive)
Sequence of KiSS-1 receptor (Homo sapiens) (Q969F8 whole entry, looked up): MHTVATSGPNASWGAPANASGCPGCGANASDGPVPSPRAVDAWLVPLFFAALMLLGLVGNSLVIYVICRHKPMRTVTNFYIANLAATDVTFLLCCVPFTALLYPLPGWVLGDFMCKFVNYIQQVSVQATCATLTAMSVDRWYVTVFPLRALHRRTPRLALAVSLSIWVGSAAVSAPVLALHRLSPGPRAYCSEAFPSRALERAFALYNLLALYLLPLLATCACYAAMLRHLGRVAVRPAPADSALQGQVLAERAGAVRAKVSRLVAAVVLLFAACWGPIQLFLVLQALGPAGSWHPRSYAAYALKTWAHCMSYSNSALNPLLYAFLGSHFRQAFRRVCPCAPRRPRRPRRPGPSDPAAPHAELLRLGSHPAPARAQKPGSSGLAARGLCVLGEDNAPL
Method in brief: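 Concentration-response testing used 15 concentrations in triplicate on human KISS1R-expressing HEK293 cells. Calcium-dependent fluorescence (Ex/Em 480/540) was followed kinetically for 3 min after compound transfer.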

[5] = G protein-coupled receptor (GPCR) small molecule agonists, calcium flux assay: HEK293 wild type cell line counter screen (AID 1920065)
Method in brief: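 Fluorescence intensity signals activation. After overnight (18 h) culture and a 1 h calcium dye load at 37 C, compounds are added by pin tool and the plate read at 480/540 nm for 3 min in 1 s steps.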

[6] = p53 small molecule agonists, cell-based qHTS assay with rat liver microsomes (AID 1963578)
Method in brief: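 p53RE-bla cells, 4,000/well, pre-incubated 5 h, then given compounds plus rat liver microsomes (0.5 mg/mL final) and NADPH (0.5 mg/mL final). Incubation 16 h at 37 C; beta-lactamase reporter read by LiveBLAzer fluorescence after 2 h at room temperature.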

[7] = p53 small molecule agonists, cell-based qHTS assay with human liver microsomes: qHTS cell viability counter screen (AID 1963579); further: nearly all actives have a fitted effect of over 45% in size; further: potency means the concentration at half of the fitted maximal effect
Method in brief: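 p53RE-bla cells, 4,000/well, dosed 5 hours after plating, with human liver microsomes (0.5 mg/mL final) plus NADPH (0.5 mg/mL final), 16 hours at 37 C. Viability read as CellTiter-Glo luminescence after 30 min at room temperature.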

[8] = p53 small molecule agonists, cell-based qHTS assay with rat liver microsomes: qHTS cell viability counter screen (AID 1963580); further: nearly all actives have a fitted effect of over 45% in size
Method in brief: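 Counter screen for cytotoxicity under metabolic activation: rat liver microsomes and NADPH, 0.5 mg/mL final each, added with compounds to p53RE-bla HCT-116 cells; 16 h at 37 C, then ATP luminescence read.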

[9] = p53 small molecule agonists, cell-based qHTS assay: qHTS cell viability counter screen (AID 1963581); further: nearly all actives have a fitted effect of over 45% in size
Method in brief: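 Luminescence from CellTiter-Glo, reflecting ATP content, serves as the cytotoxicity measure; it is taken after the 2 h reporter substrate step in HCT-116 p53RE-bla cells dosed for 16 h at 37 C.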

[10] = biological target: 5-hydroxytryptamine receptor 2A (Homo sapiens) (UniProt P28223); experiment: 5-hydroxytryptamine receptor 2A (HTR2A) small molecule antagonists, cell-based qHTS assay (AID 1963586); further: nearly all actives have a fitted effect of over 45% in size; further: potency means the concentration at half of the fitted maximal effect
Sequence of 5-hydroxytryptamine receptor 2A (Homo sapiens) (P28223 whole entry, looked up): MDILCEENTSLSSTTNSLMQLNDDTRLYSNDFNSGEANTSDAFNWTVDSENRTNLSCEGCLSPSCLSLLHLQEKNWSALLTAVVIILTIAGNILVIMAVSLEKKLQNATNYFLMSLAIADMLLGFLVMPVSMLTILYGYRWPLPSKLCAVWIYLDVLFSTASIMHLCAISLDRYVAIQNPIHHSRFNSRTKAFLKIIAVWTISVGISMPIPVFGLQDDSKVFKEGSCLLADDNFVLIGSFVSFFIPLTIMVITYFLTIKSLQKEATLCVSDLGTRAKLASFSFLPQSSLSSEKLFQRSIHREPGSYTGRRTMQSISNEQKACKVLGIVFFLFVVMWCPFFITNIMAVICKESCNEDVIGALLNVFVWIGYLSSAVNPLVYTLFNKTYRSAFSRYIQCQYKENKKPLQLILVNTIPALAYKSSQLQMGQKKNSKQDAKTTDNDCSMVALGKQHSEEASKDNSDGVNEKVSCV
Method in brief: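 CHO cells stably expressing human HTR2A were plated for 18 h at 37 C, then loaded with calcium dye for 1 h. Compounds were preincubated 5 min at room temperature before DOI (4 nM solution) was added. Kinetic fluorescence was read for 3 min.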

[11] = biological target: 5-hydroxytryptamine receptor 2A (Homo sapiens) (UniProt P28223); experiment: 5-hydroxytryptamine receptor 2A (HTR2A) small molecule agonists, cell-based qHTS assay (AID 1963587); further: nearly all actives have a fitted effect of over 30% in size
Method in brief: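 HTR2A-CHO cells, plated 18 h at 37 C/5% CO2, dye-loaded 1 h at 37 C; compounds in DMSO added by pin tool (agonist mode). Intracellular calcium flux read as kinetic fluorescence on FDSS over 2 min at 1 s intervals.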

[12] = biological target: Muscarinic acetylcholine receptor M1 (Homo sapiens) (UniProt P11229); experiment: Cholinergic receptor muscarinic 1 (CHRM1) small molecule antagonists, cell-based qHTS assay (AID 1963588); further: nearly all actives have a fitted effect of over 40% in size; further: potency means the concentration at half of the fitted maximal effect
Sequence of Muscarinic acetylcholine receptor M1 (Homo sapiens) (P11229 whole entry, looked up): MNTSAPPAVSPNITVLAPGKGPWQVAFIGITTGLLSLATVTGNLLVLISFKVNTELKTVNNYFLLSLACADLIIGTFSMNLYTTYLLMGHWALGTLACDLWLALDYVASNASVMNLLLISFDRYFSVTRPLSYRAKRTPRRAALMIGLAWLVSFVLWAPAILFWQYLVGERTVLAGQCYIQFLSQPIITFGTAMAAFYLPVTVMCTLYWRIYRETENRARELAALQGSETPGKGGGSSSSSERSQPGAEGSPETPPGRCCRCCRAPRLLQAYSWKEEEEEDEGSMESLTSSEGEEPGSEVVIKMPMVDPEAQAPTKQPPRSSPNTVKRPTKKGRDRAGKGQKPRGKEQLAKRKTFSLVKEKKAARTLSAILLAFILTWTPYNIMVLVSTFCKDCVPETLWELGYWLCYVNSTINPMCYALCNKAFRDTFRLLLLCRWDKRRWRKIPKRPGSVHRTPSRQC
Method in brief: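 Compounds were tested at 15 concentrations in three independent runs. Dye-loaded CHRM1-CHO cells were exposed 5 min at room temperature before stimulation by acetylcholine added at 50nM. Intracellular calcium was read kinetically on FDSS for 3 min.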

[13] = biological target: Muscarinic acetylcholine receptor M1 (Homo sapiens) (UniProt P11229); experiment: Cholinergic receptor muscarinic 1 (CHRM1) small molecule agonists, cell-based qHTS assay (AID 1963589); further: nearly all actives have a fitted effect of over 35% in size
Method in brief: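 Fluorescent calcium dye reports M1 activation in stably transfected CHO cells. Compounds, 15 concentrations, added after 1 h dye loading at 37 C; kinetic reading at 1 sec intervals.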

[14] = biological target: Beta-2 adrenergic receptor (Homo sapiens) (UniProt P07550); experiment: Adrenergic beta2 receptor (ADRB2) small molecule antagonists, cell-based qHTS assay (AID 1963592); further: nearly all actives have a fitted effect of over 50% in size; further: potency means the concentration at half of the fitted maximal effect
Sequence of Beta-2 adrenergic receptor (Homo sapiens) (P07550 whole entry, looked up): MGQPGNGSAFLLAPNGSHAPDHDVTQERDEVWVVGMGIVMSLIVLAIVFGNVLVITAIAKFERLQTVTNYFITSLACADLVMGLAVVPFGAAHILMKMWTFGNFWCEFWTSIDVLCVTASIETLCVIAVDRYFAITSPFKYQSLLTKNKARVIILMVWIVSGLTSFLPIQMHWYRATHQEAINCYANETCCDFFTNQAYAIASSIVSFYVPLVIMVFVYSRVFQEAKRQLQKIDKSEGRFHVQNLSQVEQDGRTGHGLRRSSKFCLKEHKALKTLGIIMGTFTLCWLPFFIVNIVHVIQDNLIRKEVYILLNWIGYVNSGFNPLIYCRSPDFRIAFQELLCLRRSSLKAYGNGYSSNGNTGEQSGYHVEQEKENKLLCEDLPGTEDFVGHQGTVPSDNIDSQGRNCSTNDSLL
Method in brief: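 Assay format: CHO-ADRB2 cells, 18-20hr seeding at 37C/5% CO2, then compound plus 1nM isoproterenol agonist mix for 0.5hr RT. Homogeneous time-resolved fluorescence cAMP detection after 1hr, expressed as 665/615 nm ratio.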

[15] = biological target: D(2) dopamine receptor (Homo sapiens) (UniProt P14416); experiment: Dopamine D2 receptor (DRD2) small molecule agonists, cell-based qHTS assay (AID 1963594); further: nearly all actives have a fitted effect of over 35% in size
Sequence of D(2) dopamine receptor (Homo sapiens) (P14416 whole entry, looked up): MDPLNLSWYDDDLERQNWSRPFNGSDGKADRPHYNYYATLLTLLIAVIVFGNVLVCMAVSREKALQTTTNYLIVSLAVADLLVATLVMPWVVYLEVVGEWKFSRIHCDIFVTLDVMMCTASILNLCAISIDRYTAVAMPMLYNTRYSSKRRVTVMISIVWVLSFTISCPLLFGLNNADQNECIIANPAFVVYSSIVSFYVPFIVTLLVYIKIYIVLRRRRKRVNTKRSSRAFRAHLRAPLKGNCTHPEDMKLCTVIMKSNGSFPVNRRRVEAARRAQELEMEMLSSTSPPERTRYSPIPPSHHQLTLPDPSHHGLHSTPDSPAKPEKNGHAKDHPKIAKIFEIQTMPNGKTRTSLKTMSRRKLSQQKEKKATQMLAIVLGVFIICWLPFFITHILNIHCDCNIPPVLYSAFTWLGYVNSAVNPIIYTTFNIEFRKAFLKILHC
Method in brief: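 HEK293 cells stably expressing DRD2 were cultured 24 h at 37 C, then given Ro20-1724 (0.1 mM final) and compounds for 10 min at room temperature. NKH477 (200nM) was then added for 30 min. cAMP was read by HTRF.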

[16] = biological target: D(2) dopamine receptor (Homo sapiens) (UniProt P14416); experiment: Dopamine D2 receptor (DRD2) small molecule antagonists, cell-based qHTS assay (AID 1963595; active means well fitted inhibition curve with a large enough effect in the signal ratio in the repeat runs, with a control signal flat; the % refers to the signal ratio)
Method in brief: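 Stable D2 receptor HEK293 line, 24 h after seeding. Compound preincubated 10 min, then quinpirole (12 nM) with forskolin analogue NKH477 (200 nM), 30 min, room temperature. Detection by time-resolved FRET of cAMP.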

[17] = biological target: Beta-2 adrenergic receptor (Homo sapiens) (UniProt P07550); experiment: Adrenergic beta2 receptor (ADRB2) small molecule agonists, cell-based qHTS assay (AID 1963593);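 further: CHO cells stably overexpressing human ADRB2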
Method in brief: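 CHO cells stably over-expressing ADRB2 were plated overnight at 37C, then dosed with compounds plus a stimulation mix containing 100uM IBMX and 25uM Ro-20-1724 for 0.5hr at room temperature. cAMP was measured by HTRF competition, 1hr.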

[18] = p53 small molecule agonists, cell-based qHTS assay (AID 1963582; active means well fitted activation curve with a large enough effect in the signal ratio in the repeat runs, not every such curve was filed as active; the % refers to the signal ratio)
Method in brief: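 After plating, p53RE-bla cells sat 5 h in the incubator; compounds or DMSO vehicle were pinned in; a 16 h incubation at 37 C followed; FRET substrate was added and, 2 h later at RT, fluorescence was measured.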

[19] = cAMP Responsive Elements (CRE) small molecule agonists, cell-based qHTS assay (AID 1963590)
Method in brief: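 Compound exposure lasted 3 h at 37 C/5% CO2 in CRE-bla HEK 293T cells grown in assay medium with 10% dialyzed FBS and 25 mM HEPES. Reporter signal came from LiveBLAzer B/G FRET substrate, 2 h, room temperature.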

[20] = cAMP Responsive Elements (CRE) small molecule antagonists, cell-based qHTS assay (AID 1963591; active means well fitted inhibition curve with a large enough effect in the signal ratio in the repeat runs, not every such curve was filed as active; the % refers to the signal ratio)
Method in brief: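 Stimulation used NKH477 at a final 0.25 uM for 3 h in compound-treated CRE-bla HEK293T cells, seeded 18 h beforehand. Reporter activity was measured with LiveBLAzer B/G FRET substrate after 2 h at room temperature.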

Measured: Potency

O=C(O)C1(C(=O)Nc2ccc(Cl)cc2Cl)CC1
active: [10] 33.4 µM
not listed: [17] | [18] | [19] | [20]
inactive: all other assays above

Cc1c(-c2ccccc2)oc2c(C(=O)OCCN3CCCCC3)cccc2c1=O
not listed: [10] | [11] | [12] | [13] | [16] | [18] | [19] | [20]
inactive: all other assays above

Cc1c(-c2cccnc2)c2ccccc2n1CCCCC(=O)O
not listed: [9] | [16] | [17] | [19] | [20]
inactive: all other assays above

O=C1OC(=O)c2cc(Oc3ccc4c(c3)C(=O)OC4=O)ccc21
not listed: [9] | [10] | [15] | [17]
inactive: all other assays above

CCc1cc(C2=C(C(=O)O)N(c3ccccc3C(F)(F)F)S(=O)(=O)c3ccccc32)cc2c1OCO2
not listed: [15] | [17] | [18] | [19] | [20]
inactive: all other assays above

CCc1ncc(C)[nH]1
not listed: [8] | [13] | [20]
inactive: all other assays above

CC1(CN2CCC(n3c(=O)[nH]c4ccccc43)CC2)OCc2ccccc2-n2cccc21 (stereo unspecified)
active: [1] 29.8 µM | [10] 1.83 µM | [14] 29.8 µM
not listed: [17] | [18] | [19]
inactive: all other assays above

Cc1coc2ccccc2c1=O
not listed: [9] | [10] | [19]
inactive: all other assays above

O=C(O)c1c2ccccc2cc2ccccc12
active: [2] 48.4 µM
not listed: [9] | [19]
inactive: all other assays above

CCOC(=O)COC(=O)c1cc(Oc2ccc(C(F)(F)F)cc2Cl)ccc1[N+](=O)[O-]
active: [14] 61.1 µM
not listed: [10] | [16] | [17] | [18] | [19] | [20]
inactive: all other assays above

NS(=O)(=O)c1ccc(C(=O)O)cc1
not listed: [9] | [16]
inactive: all other assays above

CN(C)c1ccc(C2(c3ccc(N(C)C)cc3)OC(=O)c3cc(N(C)C)ccc32)cc1
active: [7] 18.2 µM
not listed: [12] | [17] | [18] | [20]
inactive: all other assays above

O[Si](c1ccccc1)(c1ccccc1)c1ccccc1
not listed: [13] | [17] | [18]
inactive: all other assays above

O=S(=O)(Oc1ccc(Cl)cc1)c1ccccc1
active: [12] 11.9 µM
not listed: [9] | [17]
inactive: all other assays above

Fc1ccc(C(c2ccc(F)cc2)N2CCNCC2)cc1
active: [12] 2.9 µM
not listed: [9] | [10] | [11] | [17] | [19]
inactive: all other assays above
